PubChem BioAssay AID504332 (National Center for Advancing Translational Sciences (NCATS), 2011)
Screen size: about 350,000 compounds; about 31,000 (8.9%) were called active. Entries that show only a call come without a potency. Inconclusive results (about 15%) are left out. Calls come from the whole dose curve; as a rule, active = well fitted inhibition curve with a large enough effect; inconclusive = small, poorly fitted or top-dose-only effect; inactive = no such curve, though single readings can be large or run the other way. For the sample, actives were picked, then their nearest neighbours and some compounds at random.

Biological target: Histone-lysine N-methyltransferase EHMT2 (Homo sapiens) (UniProt Q96KQ7)
Sequence (Q96KQ7 913-1193 limits assumed): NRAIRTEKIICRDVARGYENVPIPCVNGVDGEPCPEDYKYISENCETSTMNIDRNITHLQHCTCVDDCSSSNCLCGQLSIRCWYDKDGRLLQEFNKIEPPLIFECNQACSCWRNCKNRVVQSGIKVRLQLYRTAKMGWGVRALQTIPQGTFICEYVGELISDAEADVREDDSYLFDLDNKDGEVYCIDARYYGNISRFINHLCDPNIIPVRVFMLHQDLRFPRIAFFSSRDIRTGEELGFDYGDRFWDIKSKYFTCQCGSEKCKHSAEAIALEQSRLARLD
Experiment: qHTS Assay for Inhibitors of Histone Lysine Methyltransferase G9a; note: nearly all actives have a fitted effect of over 75% in size
Details: G9a H3K9 monomethylation, AlphaScreen, 2 h; series mostly up to 59 µM
Summary of the method: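 Signal arises when biotinylated H3K9 peptide, once monomethylated, bridges streptavidin donor and antibody-captured acceptor beads. Enzyme at 20 nM was preincubated 15 min with test compounds; peptide 500 nM and SAM 20 uM then reacted for 2 h.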
Potency is the fitted concentration of half-maximal effect.

SMILES	Potency	activity, negative = inhibition
O=C1N/C(=N\N=C\c2ccco2)SC1Cc1ccc(F)cc1 (centres undefined)	inactive	–
O=C(CCN1C(=O)C2C3CCC(C3)C2C1=O)Nc1ccc(Cl)cc1Cl (centres undefined)	inactive	–
CCn1cc(C(=O)NCc2ccccc2)c(=O)c2cc(S(=O)(=O)N3CCCCC3)ccc21	inactive	–
CCN(C(=O)COC(=O)c1c(C)nn(-c2ccccc2)c1Cl)c1c(N)n(Cc2ccccc2)c(=O)[nH]c1=O	inactive	–
COc1ccccc1C1=Nc2cccc3cccc(c23)N1	–	39.6% [at 0.501 µM] (inactive)
Cc1nc2nc(SCC(=O)Nc3cccc(F)c3)[nH]c2cc1Br	inactive	–
CN(C)c1ccc(-n2cccc2/C=C2/SC(=Nc3ccc(F)cc3)NC2=O)cc1	inactive	–
CCCCSc1ncnc2c1sc1nc(N3CCOCC3)c3c(c12)CCCC3	inactive	–
CN1CCN(S(=O)(=O)c2ccc(N3CCN(c4ccccc4O)CC3)c([N+](=O)[O-])c2)CC1	39.8 µM (active)	–
CC(/C=C/c1ccco1)=N/NC(=O)C1COc2ccccc2O1 (centres undefined)	56.2 µM (active)	–
O=C(CN(CC1CCCO1)C(=O)CNS(=O)(=O)c1ccc(Cl)cc1)NCc1ccccc1 (centres undefined)	–	11.7% [at 102 µM] (inactive)
Cc1cc(Cl)ccc1N1C(=O)CC(SCCC(=O)O)C1=O (centres undefined)	10 µM (active)	–
CC(=O)c1c(C)oc2ccc(NS(=O)(=O)c3ccc(C(=O)O)cc3)cc12	inactive	–
N#Cc1cccc(NC(=O)CN2CCCCCC2)c1	–	12.8% [at 102 µM] (inactive)
O=c1oc2ccccc2cc1-c1cn(-c2ccccc2)c(=S)[nH]1	1.41 µM (active)	–
CC(=O)c1ccc(S(=O)(=O)NCCC(=O)N2CCN(c3ccccn3)CC2)cc1	–	-0.0681% [at 12.7 µM] (inactive)
COc1ccc(-c2cc3ncccc3cn2)cc1	–	-3.56% [at 0.501 µM] (inactive)
Cc1ccc(-n2c(SCC(=O)N3CCC(C(=O)O)CC3)nc3ccccc3c2=O)cc1C	inactive	–
COc1ccccc1CNC(=O)COn1nnc2ccc(S(=O)(=O)N3CCOCC3)cc21	–	-27.8% [at 102 µM] (inactive)
COc1ccc(-c2c3c(=O)n(C)c(=O)n(C)c3c3c(C)nc4ccccc4n23)cc1	inactive	–
CCc1ccc(NS(=O)(=O)c2ccc3[nH]cc(C(=O)NCCc4cccc(C)c4)c(=O)c3c2)cc1	inactive	–
CCC(=O)N1CCc2cc(S(=O)(=O)NC(CC(C)C)C(=O)NCCc3cccc(C)c3)ccc21 (centres undefined)	inactive	–
O=C(Nc1nnc(CCOCCOCCc2nnc(NC(=O)c3ccco3)s2)s1)c1ccco1	14.1 µM (active)	–
Cc1ccc2[nH]cc(CCNC(=O)C3CCCCC3)c2c1	inactive	–
COc1cccc(N2CC(NS(=O)(=O)c3ccc(Cl)cc3)CC2=O)c1 (centres undefined)	inactive	–

SMILES	Potency	activity, negative = inhibition
O=C(NCc1ccccc1Cl)c1cccn1-c1nnc(N2CCCCC2)s1	inactive	–
O=C(NNC(=O)c1ccc(Cl)cc1Cl)c1cccs1	inactive	–
CCOc1ccccc1NC(=O)Cn1nnc(C(=O)Nc2ccc(C)c(C)c2)c1N	inactive	–
CC(C)Oc1ccc(NC(=O)c2cc3ccccc3o2)cc1	inactive	–
COC(=O)c1ccc(COc2cc([N+](=O)[O-])cc3cccnc23)cc1	inactive	–
Cc1ccc2cc(C#N)c(SCC(=O)NCC3CCCO3)nc2c1C (centres undefined)	–	-4.15% [at 102 µM] (inactive)
O=C(COC(=O)c1ncc(Cl)c(Cl)c1Cl)NNC(=O)c1ccccc1	inactive	–
CCOC(=O)c1sc2nc(C)[nH]c(=O)c2c1C	inactive	–
CCN(C(=O)COC(=O)CCOc1cccc(C)c1)c1c(N)n(Cc2ccccc2)c(=O)[nH]c1=O	inactive	–
O=C(O)c1n[nH]nc1-c1ccccc1	3.55 µM (active)	–
Cc1cccnc1NC(=O)CSc1nnc(COc2ccc(C(C)C)cc2)n1C	–	-14% [at 102 µM] (inactive)
COc1ccc(N(C)S(=O)(=O)c2ccc3c(c2)CC(C)N3C(=O)C2CC2)c(OC)c1 (centres undefined)	inactive	–
COc1cc(C(=O)OCC(=O)N(CC(C)C)C2CCS(=O)(=O)C2)ccc1OCC(C)C (centres undefined)	inactive	–
O=C1CCN(CCCc2ccccc2)CCN1CCO	inactive	–
COc1ccc(-c2nc(CS(=O)(=O)CC(=O)NCc3cccc(Br)c3)c(C)o2)cc1	44.7 µM (active)	–
CCS(=O)(=O)c1cc([N+](=O)[O-])c(Sc2ccccc2N)s1	1.12 µM (active)	–
CN(C)c1nc(NN)nc(Nc2ccc(F)cc2)n1	–	5.01% [at 102 µM] (inactive)
Cc1cccc(NC(=O)Cn2nc(-c3ccc(Cl)cc3)c3ccccc3c2=O)c1	inactive	–
CCOC(=O)c1ccccc1NC(=O)COC(=O)C(Cc1c[nH]c2ccccc12)NC(C)=O (centres undefined)	inactive	–
CCOC(=O)C1CCN(C(=O)Cc2c(C(=O)O)[nH]c3ccccc23)CC1	–	16% [at 2.33 µM] (inactive)
COc1ccc(C(C)NC(=O)C2CCCC2)cc1 (centres undefined)	inactive	–
CCC(CC)COC(=O)C1=C(C)NC(=O)NC1c1ccc([N+](=O)[O-])cc1 (centres undefined)	inactive	–
Cc1ccccc1NC(=O)Cn1c(=O)n(Cc2ccco2)c(=O)c2ccc(C(=O)NC3CCCC3)cc21	inactive	–
Cc1ccc(F)cc1NC(=O)c1cccc(N(C)C)c1	inactive	–
O=C(CN1CCCCCC1)Nc1ccc(Br)cc1[N+](=O)[O-]	35.5 µM (active)	–

SMILES	Potency	activity, negative = inhibition
Cc1cc(C)c(NC(=O)CN2C(=O)c3cccnc3Oc3ccc(Cl)cc32)c(C)c1	inactive	–
O=C(Cc1ccccc1)NNC1CC(=O)N(c2ccc(Br)cc2)C1=O (centres undefined)	inactive	–
CC(NCc1cccs1)C(=O)Nc1cc(Cl)cc(Cl)c1 (centres undefined)	5.01 µM (active)	–
Cc1ccc(CN2CC(C(=O)N3CCN(S(=O)(=O)c4ccccc4)CC3)CC2=O)cc1 (centres undefined)	inactive	–
CC1CCCCN1S(=O)(=O)CCNC(=O)c1ccccc1 (centres undefined)	inactive	–
CCC(=O)Nc1c(C(=O)N2CCN(c3ccc(F)cc3)CC2)oc2ccccc12	inactive	–
CCN1CCN(CCNC(=O)c2ccc(/C=C3/Sc4ccccc4N(Cc4cccc(C)c4)C3=O)cc2)CC1	44.7 µM (active)	–
O=C(CCNS(=O)(=O)c1ccccc1C(F)(F)F)NCc1ccc2c(c1)OCO2	inactive	–
Cc1cccc(NC(=O)c2ccc3nc(C(C)C)oc3c2)c1C	inactive	–
COc1ccc(-c2nc3c(c(SCC(=O)Nc4ccc(C(=O)O)cc4)n2)Cc2ccccc2O3)cc1	11.2 µM (active)	–
COc1ccc(NC(=O)CN(C)C(=O)c2cc(-c3ccc(C)o3)nc3ccccc23)cc1	4.47 µM (active)	–
Cc1ccsc1CN(C(=O)c1oc2ccc(Br)cc2c1C)C1CCS(=O)(=O)C1 (centres undefined)	inactive	–
O=C(CSc1nc(Nc2ccc(F)c(F)c2)c2ccccc2n1)c1ccc(Cl)cc1	inactive	–
FC(F)(F)c1ccc(-n2cn[nH]c2=S)cc1	8.91 µM (active)	–
CC(=O)Nc1ccc(NC(=O)CSc2nnc(COc3ccccc3C)n2CC2CCCO2)cc1 (centres undefined)	–	7.69% [at 102 µM] (inactive)
Brc1ccc(C2=CC(c3ccco3)n3ncnc3N2)cc1 (centres undefined)	12.6 µM (active)	–
CC(C)Sc1ncnc2c1cnn2-c1ccccc1	inactive	–
Nc1nnnn1/N=C/c1cccs1	inactive	–
CC(CN1CCC(n2nccc2NC(=O)C2CCCC2)CC1)c1ccccc1 (centres undefined)	inactive	–
Cc1cccc(-c2nc(SCC(=O)Nc3cc(C)on3)c3c(=O)n(C)c(=O)n(C)c3n2)c1	inactive	–
COc1ccc(N2CCN(C(=O)COC(=O)c3cccc(S(=O)(=O)Nc4ccccc4OC)c3)CC2)cc1	15.8 µM (active)	–
CC(C)(C)NC(=O)NCc1ccco1	–	9.25% [at 102 µM] (inactive)
COc1ccc(CNC(=O)[C@H](Cc2c[nH]c3ccccc23)NC(C)=O)cc1OC	inactive	–
CCCCc1nc2ccccc2c(NC(=O)CN2CCN(C)CC2)c1CCC	10 µM (active)	–
O=C(NCc1ccco1)c1sc2cccc(F)c2c1Cl	8.91 µM (active)	–

SMILES	Potency	activity, negative = inhibition
COC(=O)c1[nH]c2ccc(Br)cc2c1NC(=O)Oc1ccccc1	11.2 µM (active)	–
CCCn1c2ccccc2c2cnn(CC(=O)N(C)c3ccccc3CC)c(=O)c21	inactive	–
CCOc1ccc(NC(=O)C2CCCN(C(=O)Nc3ccccc3)C2)cc1 (centres undefined)	inactive	–
CCOC(=O)c1ccccc1NC(=O)CSc1nc2ccccc2c(=O)[nH]1	inactive	–
CC(NS(=O)(=O)c1ccc(Cl)cc1)C(=O)Nc1ccc2c(c1)OCCO2 (centres undefined)	inactive	–
COc1cccc(CNC(=O)c2n[nH]c3ccccc23)c1	inactive	–
CC(C)c1nc(SCC(=O)Nc2cccc(C(=O)O)c2)c2c3c(sc2n1)CCCC3	inactive	–
COCC(=O)N1CCCC(C(=O)c2ccc(C(F)(F)F)cc2)C1 (centres undefined)	inactive	–
O=[N+]([O-])c1ccc2nc(-c3ccccn3)[nH]c2c1	inactive	–
Cc1ccc(Oc2ccc(N)cc2)cc1	50.1 µM (active)	–
CC(=O)NN1C(=O)c2ccccc2NC1c1ccccc1 (centres undefined)	inactive	–
CCn1c(SCC(=O)Nc2cc(C)c(Cl)cc2OC)nnc1-c1ccco1	inactive	–
CCN1CCN(c2ccc([N+](=O)[O-])cc2C(=O)c2ccc(Cl)cc2)CC1	–	36.3% [at 0.501 µM] (inactive)
CCOc1cc(/C=N/NC(=O)c2cc(-c3ccccc3)nc3ccccc23)ccc1O	inactive	–
COc1cc(CN(CC2CCCO2)C(=O)c2ccccc2F)cc(OC)c1OC (centres undefined)	inactive	–
Oc1ccc(N=Cc2sc3ccccc3c2Cl)cc1	10 µM (active)	–
COc1cc(CN2CCC(n3nccc3NC(=O)CCCc3ccccc3)CC2)ccc1O	70.8 µM (active)	–
COc1cccc(-c2noc(C3CCCN(C(=O)c4ccc(F)cc4)C3)n2)c1 (centres undefined)	inactive	–
O=C(COc1ccc(Cl)cc1[N+](=O)[O-])N1CCCCC1	–	-22.5% [at 102 µM] (inactive)
O=C(Cc1ccc(Cl)cc1)NCc1nc(-c2ccccc2)no1	inactive	–
CCCN1C(=O)C(O)(CC(=O)c2ccc(CC)cc2)c2cc(Br)ccc21 (centres undefined)	inactive	–
COc1ccc(N2CCN(Cc3nc4c(c(=O)[nH]c(=O)n4C)n3Cc3ccc(Cl)cc3)CC2)cc1	inactive	–
COc1ccc(-n2nc(C(=O)NCC(=O)N3CCCCCC3)c3ccccc3c2=O)cc1Cl	inactive	–
O=C(CN1CCN(c2ccccn2)CC1)NC1CCCCC1	inactive	–
